“And” between values parts separate entries of the source, which are not always exact repeats. Equal entries are not always repeated. Inconclusive results are not listed. Where a call stands in place of a potency, no number is given. The source holds several records for some structures; these can differ, active in one and inactive in another. The source made the active and inactive calls. Calls follow the shape of the dose curve; as a rule, active = well fitted curve in the direction sought with a large enough effect in the repeat runs; inconclusive = weak or mixed curves; inactive = no such curve, though single readings can be large; an effect the other way counts as inactive or inconclusive.
Columns and labels:
[1] = A CellTox Green Cytotoxicity Assay to monitor cytotoxicity in HEK293 cells - 40 hour (AID 1224871); also: nearly all actives have a fitted effect of over 45% in size; also: potency is read from the fitted curve at half-maximal effect
Summary of the method: (§1)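 HEK293 cells premixed with CellTox Green dye were seeded at 600 cells/well and left 5 h at 37 C/5% CO2 before pin transfer of 23 nL compound in DMSO. Fluorescence from dye bound to dead-cell DNA was read during 40 h treatment.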

[2] = qHTS RealTime-Glo MT Cell Viability Assay in HEK293 cells - 16 hour (AID 1224872); also: nearly all actives have a fitted effect of over 50% in size; also: potency is read from the fitted curve at half-maximal effect
Summary of the method: (§2)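 HEK293 cells were seeded at 600 cells/well together with NanoLuc luciferase and cell-permeant prosubstrate, preincubated 5 h at 37 C/5% CO2, then given compound in DMSO by pintool. Luminescence from viable-cell prosubstrate reduction was read repeatedly over 40 h.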

[3] = qHTS RealTime-Glo MT Cell Viability Assay in HepG2 cells - 8 hour (AID 1224873); also: nearly all actives have a fitted effect of over 55% in size
Summary of the method: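 Real-time viability: cells seeded at 600 per well together with NanoLuc and cell-permeant prosubstrate, compounds added after 5 h incubation. Luminescence tracked at 0, 8, 16, 24, 32 and 40 h of exposure.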

[4] = qHTS RealTime-Glo MT Cell Viability Assay in HEK293 cells - 40 hour (AID 1224874); settings: RealTime-Glo luminescence; max response: stronger effect = lower value; also: nearly all actives have a fitted effect of over 50% in size; also: potency is read from the fitted curve at half-maximal effect
Summary of the method: (§3)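 HEK293 cells mixed with RealTime-Glo reagents (NanoLuc plus cell-permeant prosubstrate) at 600 cells/well, preincubated 5 h at 37 C/5% CO2, then given 23 nL compound in DMSO. Nonlytic luminescence from viable cells was read at 0, 8, 16, 24, 32 and 40 h.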

[5] = A CellTox Green Cytotoxicity Assay to monitor cytotoxicity in HepG2 cells - 16 hour (AID 1224876); also: nearly all actives have a fitted effect of over 45% in size
Summary of the method: (§4)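 HepG2 cells were seeded together with the CellTox Green dye at 600 cells/well, left 5 h at 37 C/5% CO2, then given compounds in DMSO. Fluorescence from dye bound to dead-cell DNA was read repeatedly over 40 h of treatment at 37 C.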

[6] = qHTS RealTime-Glo MT Cell Viability Assay in HepG2 cells - 32 hour (AID 1224877); also: nearly all actives have a fitted effect of over 55% in size
Summary of the method: (§5)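 HepG2 cells were seeded at 600 cells/well together with NanoLuc luciferase and a cell-permeant prosubstrate, preincubated 5 h at 37 C/5% CO2, then pin-dosed with compounds in DMSO. Nonlytic luminescence from viable cells was read at each time point.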

[7] = A CellTox Green Cytotoxicity Assay to monitor cytotoxicity in HepG2 cells - 24 hour (AID 1224878); also: nearly all actives have a fitted effect of over 45% in size; also: potency is read from the fitted curve at half-maximal effect
Summary of the method: as §4

[8] = A CellTox Green Cytotoxicity Assay to monitor cytotoxicity in HepG2 cells - 40 hour (AID 1224879); also: nearly all actives have a fitted effect of over 40% in size; also: potency is read from the fitted curve at half-maximal effect
Summary of the method: as §4

[9] = A CellTox Green Cytotoxicity Assay to monitor cytotoxicity in HEK293 cells - 32 hour (AID 1224881); also: nearly all actives have a fitted effect of over 40% in size; also: potency is read from the fitted curve at half-maximal effect
Summary of the method: as §1

[10] = A CellTox Green Cytotoxicity Assay to monitor cytotoxicity in HepG2 cells - 0 hour (AID 1224882); also: nearly all actives have a fitted effect of over 35% in size
Summary of the method: as §4

[11] = A CellTox Green Cytotoxicity Assay to monitor cytotoxicity in HepG2 cells - 32 hour (AID 1224883); also: nearly all actives have a fitted effect of over 50% in size
Summary of the method: as §4

[12] = A CellTox Green Cytotoxicity Assay to monitor cytotoxicity in HEK293 cells - 8 hour (AID 1224884); also: nearly all actives have a fitted effect of over 35% in size
Summary of the method: as §1

[13] = qHTS RealTime-Glo MT Cell Viability Assay in HepG2 cells - 16 hour (AID 1224885); also: nearly all actives have a fitted effect of over 50% in size
Summary of the method: as §5

[14] = qHTS RealTime-Glo MT Cell Viability Assay in HEK293 cells - 24 hour (AID 1224886); also: nearly all actives have a fitted effect of over 50% in size; also: potency is read from the fitted curve at half-maximal effect
Summary of the method: as §2

[15] = qHTS RealTime-Glo MT Cell Viability Assay in HEK293 cells - 8 hour (AID 1224887); also: nearly all actives have a fitted effect of over 50% in size; also: potency is read from the fitted curve at half-maximal effect
Summary of the method: as §3

[16] = A CellTox Green Cytotoxicity Assay to monitor cytotoxicity in HEK293 cells - 16 hour (AID 1224888); also: nearly all actives have a fitted effect of over 35% in size
Summary of the method: as §1

[17] = qHTS RealTime-Glo MT Cell Viability Assay in HepG2 cells - 0 hour (AID 1224889); also: nearly all actives have a fitted effect of over 50% in size
Summary of the method: as §5

[18] = qHTS RealTime-Glo MT Cell Viability Assay in HEK293 cells - 0 hour (AID 1224880); also: top concentration of the series differs between compounds; nearly all actives have a fitted effect of over 45% in size
Summary of the method: as §3

[19] = A CellTox Green Cytotoxicity Assay to monitor cytotoxicity in HEK293 cells - 24 hour (AID 1224875)
Summary of the method: as §1

Row | SMILES | Potency [1] | Potency [2] | outcome [3] | max response [4] | Potency [5] | outcome [6] | Potency [7] | Potency [8] | Potency [9] | Potency [10] | Potency [11] | Potency [12] | Potency [13] | Potency [14] | Potency [15] | Potency [16] | Potency [17] | Potency [18] | Potency [19] | Potency [4]
1 | CCN(CC)CCOC(=O)c1ccc(N)cc1 | inactive | inactive | inactive | -6.53% (inactive) and -0.799% (inactive) | inactive | inactive | inactive | inactive | inactive | inactive | inactive | inactive | inactive | inactive | inactive | inactive | inactive |  |  | 
2 | CC(=O)OC/C=C(C)/C=C/C=C(C)/C=C/C1=C(C)CCCC1(C)C | inactive | inactive | inactive | -17.8% (inactive) and 3.29% (inactive) and 17.2% (inactive) | inactive | inactive | inactive | inactive | inactive | inactive | inactive | inactive | inactive |  | inactive |  | inactive |  |  | 
3 | C[C@]12CC[C@@H]3c4ccc(O)cc4CC[C@H]3[C@@H]1CCC2=O | 49 µM (active) and inactive | inactive | inactive |  | inactive | inactive | inactive | inactive | 49 µM (active) and inactive | inactive | inactive | inactive | inactive | inactive | inactive | inactive | inactive |  |  | 
4 | O=C(O)Cc1cccc2ccccc12 | inactive | inactive | inactive | 0.279% (inactive) and 2.27% (inactive) and -0.352% (inactive) | inactive | inactive | inactive | inactive | inactive | inactive | inactive | inactive | inactive | inactive | inactive | inactive | inactive | inactive |  | 
5 | CCOC(=O)C(C)(C)Oc1ccc(Cl)cc1 | inactive | inactive | inactive | 0.886% (inactive) and 6.32% (inactive) and -3.11% (inactive) | inactive | inactive | inactive | inactive | inactive | inactive |  | inactive | inactive |  | inactive |  | inactive | inactive | inactive | 
6 | Cc1c(N(C)CS(=O)(=O)O)c(=O)n(-c2ccccc2)n1C | inactive | inactive | inactive | -0.4% (inactive) and 7.69% (inactive) | inactive | inactive | inactive | inactive | inactive | inactive |  | inactive | inactive |  | inactive |  | inactive | inactive |  | 
7 | CCCCCCCCOc1ccc(C(=O)c2ccccc2)c(O)c1 | inactive | inactive | inactive | -20.9% (inactive) and 7.71% (inactive) and 4.9% (inactive) | inactive | inactive | inactive | inactive | inactive | inactive |  | inactive | inactive |  | inactive |  | inactive | inactive | inactive | 
8 | O=C(OCc1ccccc1)c1ccccc1 | 43.8 µM (active) and inactive | inactive | inactive | -12% (inactive) and 0.176% (inactive) and 2.06% (inactive) | inactive | inactive | inactive | inactive | 43.8 µM (active) and inactive | inactive | inactive | inactive | inactive |  | inactive | inactive | inactive | inactive |  | 
9 | Cn1cnc2c1c(=O)[nH]c(=O)n2C | inactive | inactive | inactive | 8.97% (inactive) and 7.21% (inactive) | inactive | inactive | inactive | inactive | inactive | inactive | inactive | inactive | inactive | inactive | inactive |  | inactive | inactive |  | 
10 | N[C@@H](Cc1c[nH]c2ccccc12)C(=O)O | inactive | inactive | inactive | 11.5% (inactive) | inactive | inactive | inactive | inactive | inactive | inactive |  | inactive | inactive | inactive | inactive |  | inactive |  | inactive | 
11 | C#C[C@]1(O)CC[C@H]2[C@@H]3CCc4cc(O)ccc4[C@H]3CC[C@@]21C | 12.2 µM (active) and inactive | inactive | inactive |  | inactive | inactive | 43.3 µM (active) and 6.7 nM (active) | 17.3 µM (active) and 19.5 µM (active) | inactive | inactive |  | inactive | inactive | 19.5 µM (active) | inactive |  | inactive | inactive |  | 6.87 µM (active) and 21.9 µM (active)
12 | COC(=O)c1ccc(C=O)cc1 | inactive | inactive | inactive | -13.1% (inactive) and 1.66% (inactive) | inactive | inactive | inactive | inactive | inactive | inactive | inactive | inactive | inactive | inactive | inactive | inactive | inactive |  | inactive | 
13 | COCC(C)N (stereo unspecified) | inactive | inactive | inactive | 4.72% (inactive) and 4.68% (inactive) | inactive | inactive | inactive | inactive | inactive | inactive | inactive | inactive | inactive | inactive | inactive |  | inactive |  |  | 
14 | CN(C)Cc1cc(CN(C)C)c(O)c(CN(C)C)c1 | inactive | inactive | inactive | -0.259% (inactive) and 3.23% (inactive) | inactive | inactive | inactive | inactive | inactive | inactive | inactive | inactive | inactive |  | inactive |  | inactive |  |  | 
15 | CCCCOC(=O)CCCCCCCCC(=O)OCCCC | inactive | inactive | inactive | 14.7% (inactive) and 5.35% (inactive) | inactive | inactive | inactive | inactive | inactive | inactive |  | inactive | inactive | inactive | inactive |  | inactive | inactive |  | 
16 | C[C@]12CC[C@@H]3c4ccc(O)cc4C[C@@H](CCCCCCCCCS(=O)CCCC(F)(F)C(F)(F)F)[C@H]3[C@@H]1CC[C@@H]2O (stereo partly specified) | inactive | 43.6 µM (active) |  |  | inactive | inactive | inactive | inactive | inactive | inactive |  | inactive | inactive | 43.6 µM (active) | 43.6 µM (active) |  | inactive |  |  | 43.6 µM (active)
17 | NC(=O)c1ccc([N+](=O)[O-])cc1Cl | inactive | inactive | inactive | -1.29% (inactive) and 1.15% (inactive) | inactive | inactive | inactive | inactive | inactive | inactive | inactive | inactive | inactive | inactive | inactive | inactive | inactive | inactive |  | 
18 | CC(C)(C)NCC(O)c1ccc(O)c(CO)c1 (stereo unspecified) | inactive | inactive | inactive | 9.56% (inactive) and 4.37% (inactive) | inactive | inactive | inactive | inactive | inactive | inactive | inactive | inactive | inactive | inactive | inactive | inactive | inactive | inactive |  | 
19 | Cc1c(N(C)C)c(=O)n(-c2ccccc2)n1C | inactive | inactive | inactive | 8.84% (inactive) and 0.672% (inactive) and 6.67% (inactive) | inactive | inactive | inactive | inactive | inactive | inactive | inactive | inactive | inactive |  | inactive |  | inactive |  | inactive | 
20 | OCCCc1ccccc1 | inactive | inactive | inactive | 12.9% (inactive) and 2.88% (inactive) | inactive | inactive | inactive | inactive | inactive | inactive |  | inactive | inactive | inactive | inactive |  | inactive | inactive |  | 
